Laboratory results taken from ChEMBL document CHEMBL4513140, “CO-ADD screening of Lancaster University (UK) compounds” (2021).
Measured potencies and affinities stand elsewhere.

Legend:
[1] = tested on: Staphylococcus aureus; settings: Concentration 32 ug.mL-1; ASSAY_TEST Inhibition of Bacterial Growth; detection method Absorption (OD600); MEDIA CAMHB; plate type 384well; NBS; CORNING #3640; time 18 hr
[2] = tested on: Escherichia coli; settings: Concentration 32 ug.mL-1; ASSAY_TEST Inhibition of Bacterial Growth; detection method Absorption (OD600); MEDIA CAMHB; plate type 384well; NBS; CORNING #3640; time 18 hr

| SMILES | Inhibition [1] [%] | Inhibition [2] [%] |
| --- | --- | --- |
| COC(=O)c1ccc(S)cc1 | 8.34 | -21.23 |
| CC(=NN)c1cc(/C(C)=N/N)cc(/C(C)=N/N)c1 | 18.93 | 9.06 |
| c1ccc2nc3c4cccnc4c4ncccc4c3nc2c1 | 8.68 | -14.57 |
| CC(=O)c1cc(C(C)=O)cc(C(C)=O)c1 | 25.72 | -14.66 |
